HDAC3 inh: human HDAC3 inhibition; 320,000 compounds, 0.15% hits; inhibition, % at 8.3 µM; AID 2718; recombinant HDAC3, fluorogenic peptide/trypsin coupled, fluorescence; O15379; in the data active means inhibition above about 26%, passing the limit was not always enough; inconclusive means no clear call, values can overlap the other calls
IDE cell activ: IDE (human) activation, cell-based; activation, % at 5.96 µM; 340,000 compounds, 0.073% hits; AID 493087; P14735; HEK cells, FAbeta-B cleavage, fluorescence polarization; 0% vehicle, 100% cell-free pure enzyme wells;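 active means activation above the mean of all tested compounds plus 3 SD, set per screening campaign, cut at about 17% in these data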
LANA-H2B inh: blocks KSHV LANA binding to histone H2A/H2B; inhibition, % (no concentration beside the values); AID 2629; cell-free LANA-H2A/H2B peptide, fluorescence polarization; 320,000 compounds, 0.6% hits; Q9QR71; in the data active means inhibition mostly above about 10%, no sharp cut-off; inactive means mostly below about 6.7%
IDE cell inh: cellular human IDE inhibition; P14735; HEK cells, FAbetaB cleavage, fluorescence polarization; inhibition, % at 5.59 µM; 320,000 compounds, 0.41% hits;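 active means percent inhibition above the average of all tested compounds plus 3 SD, set per screening campaign, cut at about 16% in these data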;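 further: IDE supplied by intact live HEK cells; FP after avidin binding of uncleaved biotin substrate so inhibition keeps polarization high; 0% = DMSO wells and 100% = 60 µM reference IDE inhibitor Ii1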
* hit, by the source's call; ? = inconclusive; . = no result given; + = active, no number; ! = a repeat was not active. In the library only some 1.1% were active in any assay of this set; here they are far more common.

SMILES	HDAC3 inh	IDE cell activ	LANA-H2B inh	IDE cell inh
COc1cc(OC)cc(C(=O)NC2CCN(CC(=O)Nc3cccc4ccccc34)CC2)c1	-5.9	4.5	1.7	0.5
CSCCC(NS(=O)(=O)c1ccc(Cl)cc1)C(=O)OCC(=O)c1ccc(F)cc1 (stereo not drawn)	6.5	0.0	-0.7	-0.7
COC(=O)[C@]1(C)N[C@H](CN(C)C(=O)Nc2ccc(C)cc2)[C@@H]2C(=O)N(C)C(=O)[C@@H]21	3.8	5.2	159.9*	2.0
Cc1ccc(S(=O)(=O)c2nnn3c2nc(NCCCN2CCCC2=O)c2ccccc23)cc1C	8.3	3.4	4.8	1.1
COc1ccc(C2C=C(c3ccccc3)Nc3nc(CCCO)nn32)cc1 (stereo not drawn)	-74.5	.	-0.1	2.1
Cn1c(=O)[nH]c(=O)c2c1nc(SCC(=O)O)n2CCc1ccccc1	36.8*	1.6	-1.2	0.8
Cc1cc2nc3c(=O)[nH]c(=O)[nH]c3nc2c([N+](=O)[O-])c1N	.	20.9*	.	.
CC(=O)NCCCCCCNC(C)=O	6.6	4.7	30.6*!	2.3
CN(CC1COCCO1)C(=O)c1cc(COc2c(F)cccc2F)on1 (stereo not drawn)	7.9	-2.9	115.5*	1.3
Cc1ccc2sc(N(CCCN(C)C)C(=O)c3nc4ccccc4s3)nc2c1C	-4.2	15.5	3.1	4.6
NC(=O)c1nn(CC(=O)Nc2cccc(S(=O)(=O)N3CCCCCC3)c2)c(=O)c2ccccc12	-5.5	1.9	+	2.6
COC(=O)c1ccc(NC(=O)Cn2nnc3ccccc32)cc1	-5.4	-1.8	5.7	-4.7
O=C(O)c1ccc(-c2nc(-c3ccc(Cl)cc3Cl)cs2)cc1	-1.0	1.2	-4.1	2.0
Cc1ncc([N+](=O)[O-])n1CCO	-1.7	3.4	-17.0	-2.1
CCN(CC(=O)NCCCN1CCOCC1)S(=O)(=O)c1ccc(F)cc1	-0.4	0.9	-0.2	-0.3
CCOc1c(C)cnc2c1c(=O)n(Cc1ccc(Cl)cc1)c(=O)n2C	-3.1	3.8	16.6*	9.9
CN(C)CCCN(C(=O)CCc1ccccc1)c1nc2ccc(Br)cc2s1	1.8	28.6*	-3.2	-2.3
Cc1cc(C)cc(NC(=O)Nc2ccccc2N2CCCCC2)c1	0.4	8.0	11.8*	2.7
O=C(NCC(=O)N(c1ccccc1)C(C(=O)NC1CCCC1)c1cccnc1)c1ccco1 (stereo not drawn)	-4.0	4.6	0.2	-1.8
CCCC(=O)n1nc(-c2ccco2)nc1N	40.3*	4.7	-0.4	-2.0
CC(=O)c1ccc(NS(=O)(=O)c2c(C)cc(C)cc2C)cc1	-16.1	6.6	18.7*	5.4
Cc1nc(N2CCc3ccccc3C2)[nH]c(=O)c1Cc1ccccc1	-0.5	5.1	11.5*	2.1
O=C(N/N=C/c1cccc(F)c1)c1c(O)c2ccccc2[nH]c1=O	-3.5	5.3	+	6.0
COc1ccc(OC)c(N(CC(=O)NCc2ccccc2)S(=O)(=O)c2ccc(OC)c(OC)c2)c1	-2.1	-2.5	40.8*	-0.1
O=C(NC(=S)NCCCN1CCOCC1)c1ccc(Br)cc1	-2.9	4.4	2.1	-2.9
SMILES	HDAC3 inh	IDE cell activ	LANA-H2B inh	IDE cell inh
Oc1cc(OCc2ccccc2)ccc1-c1[nH]ncc1-c1ccccc1	11.7	22.6*	2.6	1.2
Cc1csc(NC(=O)CSc2nncc(=O)n2N)n1	0.5	6.7	-4.9	2.4
COC(=O)CSc1nnc([C@H](Cc2ccccc2)NC(=O)OC(C)(C)C)o1	0.1	-0.8	-8.6	4.4
COC(=O)c1ccccc1SCc1csc(C)n1	-0.1	-4.3	6.2	-2.4
O=C(Nc1ccnn1C1CCN(C(=O)c2ccc(C(F)(F)F)cc2)CC1)C1CC1	0.4	-5.2	1.6	0.3
O=S(=O)(c1ccc(=S)[nH]c1)N1CCCC1	1.9	-17.0	2.7	1.4
COc1ccc(OCC(=O)N2c3ccc(C)cc3C3CN(C)CCC32)cc1 (stereo not drawn)	-4.5	-2.5	24.8*	-2.0
CCOC(=O)/C(=C\c1ccc(N2CCC(c3ccccc3)=N2)cc1)C(C)=O	.	-84.0	.	.
O=C(CNC(=O)OCc1ccccc1)NC1CCCCCC1	-5.3	6.4	17.3*	-1.0
Cc1cccc(CS(=O)(=O)c2nnc([C@H](Cc3ccccc3)NC(=O)OC(C)(C)C)o2)c1	60.7*	-8.3	-3.6	0.6
Nc1c(C=C2C=CC(=O)C=C2)c(=O)nc2sc(CC(=O)N3CCCCC3)nn12	6.3	2.3	1.0	2.7
COc1ccc(C(=O)/C=C2\Sc3ccccc3N2C)cc1	-5.6	.	-4.4	-6.7
Cc1csc(NC(=O)CCCc2cccs2)n1	2.8	3.6	181.0*	-2.4
C=CCN=C1S/C(=C\c2ccc(N(C)C)cc2)C(=O)N1CC=C	-0.1	-6.5	15.5*	0.0
Cc1ccc(N2CC(C(=O)N3CCN(Cc4ccc5c(c4)OCO5)CC3)CC2=O)cc1 (stereo not drawn)	4.6	-0.3	52.2*	-0.2
C/C(=N\NC(=O)C(C)Sc1ccccc1)c1ccc([N+](=O)[O-])cc1 (stereo not drawn)	-0.2	12.3	3.5	2.3
O=C(NCc1cccc(C(F)(F)F)c1)C1CCCN(c2ncccn2)C1 (stereo not drawn)	-1.1	1.4	130.8*	5.0
COc1ccc(/C=C2/SC(=S)N(NS(=O)(=O)c3ccccc3)C2=O)cc1	10.9	3.8	-4.0	-3.0
CCOc1ccc2ccc(OCC)c(/C=N/n3cnnc3)c2c1	-0.1	4.6	-1.8	-3.6
Nc1c(C(O)(C(F)(F)F)C(F)(F)F)cc(C(O)(C(F)(F)F)C(F)(F)F)c2ccccc12	32.6*	4.5	-2.5	-5.8
CCc1oc2ccccc2c1C(=O)c1cc(Br)c(O)c(Br)c1	6.0	5.3	22.0*!	8.3
Cn1cc(C=O)c2cc(F)ccc21	1.0	2.6	-3.7	-0.4
O=C(COC(=O)c1ccc(F)cc1F)Nc1ccc(Cl)cn1	-0.8	5.1	24.5*	4.3
Cc1ccc(Sc2ncccc2N)cc1	4.6	.	37.4*	-1.1
CCc1sc(C(=O)Nc2ncccc2C)cc1C	4.9	5.4	-2.7	-17.3
SMILES	HDAC3 inh	IDE cell activ	LANA-H2B inh	IDE cell inh
CC(C)=CCc1c(-c2ccc(O)cc2O)oc2c3c(cc(O)c2c1=O)OC(C)(C)C=C3	10.0	.	22.7*	3.2
COCCOc1nc2c(c(=O)n(C)c(=O)n2C)n1CCc1ccccc1	-3.4	-3.0	11.0*	-4.4
CCN(CC)CCCNC(=O)c1cc(-c2ccc(O)cc2)on1	3.3	6.0	-0.2	-4.1
CCOc1cc(/C=C2/SC(=S)N(CC(=O)O)C2=O)ccc1OC(=O)c1cccs1	7.1	-1.4	-9.2	8.3
Cc1ccc(C(=O)n2nc(-c3ccccc3)nc2NCc2ccco2)cc1	2.3	10.3	2.8	-4.0
COc1ccc(S(=O)(=O)N2CCC3(CC2)OCCN3S(=O)(=O)c2c(C)cc(C)cc2C)cc1	-12.6	-4.3	1.9	3.0
COc1cc(SC)ccc1C(=O)N1CCN(c2ccccc2F)CC1	2.3	2.7	-2.4	2.3
O=C(O)c1cccc(NC(=O)c2ccccc2NC(=O)c2ccccc2F)c1	2.5	7.5	16.7*	0.6
Oc1ccc2c(c1)OCC1(O)Cc3cc(O)c(O)cc3C21 (stereo not drawn)	.	33.8*	.	.
CC(=O)c1ccc(S(=O)(=O)Nc2cccc(-c3ccc(N4CCOCC4)nn3)c2)cc1	.	4.6	.	-0.3

Screening results: PubChem BioAssay, several laboratories
